VP16 counter: VP16 counterscreen qHTS for inhibitors of ROR gamma transcriptional activity; 3.5% of 310,000 active; Potency, µM (highest dose often 53.6 µM), inactives show at the top dose activity, negative = inhibition, actives largely listed as inhibitors; Drosophila S2 Gal4-VP16 UAS-luciferase, luminescence, 20 h;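 further: Gal4-VP16 expression switched on by copper sulfate through the metallothionein promoter; potency means the concentration at half of the fitted maximal effect; nearly all actives have a fitted effect of over 50% in size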
RORg inh: qHTS for inhibitors of ROR gamma transcriptional activity; 5.4% of 310,000 active; Nuclear receptor ROR-gamma (Mus musculus), P51450; Potency, µM (doses to about 53.6 µM), without a hit: top-dose activity change, negative = inhibition, actives largely listed as inhibitors; Drosophila S2 Gal4-RORgamma UAS-luciferase reporter, 20 h; AID 2551, 2010; further: potency means the concentration at half of the fitted maximal effect; nearly all actives have a fitted effect of over 60% in size
Target sequence (P51450 whole entry, looked up, the tested form may be a part): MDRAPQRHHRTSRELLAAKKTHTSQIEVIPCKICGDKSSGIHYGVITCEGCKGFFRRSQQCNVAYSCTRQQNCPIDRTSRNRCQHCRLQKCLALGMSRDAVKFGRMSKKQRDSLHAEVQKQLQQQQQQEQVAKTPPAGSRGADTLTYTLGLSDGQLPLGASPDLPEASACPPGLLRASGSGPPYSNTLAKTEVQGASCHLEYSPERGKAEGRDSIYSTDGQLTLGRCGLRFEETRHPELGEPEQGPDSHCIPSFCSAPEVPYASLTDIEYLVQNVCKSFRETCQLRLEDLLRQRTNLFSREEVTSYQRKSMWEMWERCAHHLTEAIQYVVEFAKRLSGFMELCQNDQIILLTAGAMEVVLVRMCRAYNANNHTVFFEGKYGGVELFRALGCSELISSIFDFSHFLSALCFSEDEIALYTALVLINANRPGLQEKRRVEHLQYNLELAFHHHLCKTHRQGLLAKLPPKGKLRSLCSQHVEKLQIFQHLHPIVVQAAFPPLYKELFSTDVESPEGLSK
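Luminescence from a UAS-regulated Photinus luciferase reporter in stably transfected Drosophila Schneider cells is measured; decreased signal marks ROR gamma inhibition. Fusion expression is induced by 700 uM copper sulfate for 20 hr.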
DT40 TDP1 no CPT: qHTS for Inhibitors of human tyrosyl-DNA phosphodiesterase 1 (TDP1): qHTS in cells in absence of CPT; DT40 Tdp1-/- hTDP1 cells, no CPT, ATP luminescence, 48 h; AID 686978, 2013; 15% of 420,000 active; Potency, µM (series often up to 46.2 µM), inactives show at the top dose activity change, negative = growth inhibition, hits mostly inhibitors; further: potency means the concentration at half of the fitted maximal effect; nearly all actives have a fitted effect of over 55% in size
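Growth kinetics read by CellTiter-Glo luminescence after ≥48 hr at 37 °C. Cells: DT40 Tdp1-/- stably carrying human TDP1, 400 per well, compound exposure in the absence of CPT (DMSO vehicle).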
TDP1 cell CPT: qHTS for Inhibitors of human tyrosyl-DNA phosphodiesterase 1 (TDP1): qHTS in cells in presence of CPT; chicken DT40 Tdp1-/-;hTDP1 cells + 20 nM CPT, ATP luminescence, 48 h; Potency, µM (doses to about 46.2 µM), for the others: at the highest dose activity change, negative = growth inhibition, usual class: inhibitors; 12% of 420,000 active; further: potency means the concentration at half of the fitted maximal effect; nearly all actives have a fitted effect of over 55% in size
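Chicken DT40 Tdp1-/- cells stably complemented with human TDP1 were seeded at 400 cells/well in medium containing 20 nM camptothecin, exposed to pin-transferred compounds, and grown at 37 °C for at least 48 hr. Viability was read as ATP luminescence.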
ELG1 repair inh: qHTS screen for small molecules that inhibit ELG1-dependent DNA repair in human embryonic kidney (HEK293T) cells expressing luciferase-tagged ELG1; HEK293T ELG1-luciferase reporter, luminescence, 16 h; DNA damage induced by 5-fluorouridine; Potency, µM (highest dose often 46.1 µM), inactives show top-dose activity change, negative = inhibition, actives largely listed as inhibitors; 2.3% of 330,000 active; further: potency means the concentration at half of the fitted maximal effect; nearly all actives have a fitted effect of over 55% in size
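Overnight (16 hr) co-exposure of 2,000 cells/well to 5-fluorouridine and compound at 37 °C preceded detection. Luciferase was quantified via ONE-Glo luminescence; loss of signal denotes inhibition.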
IL1B secr inh: qHTS for Inhibitors of Inflammasome Signaling: IL-1-beta AlphaLISA Primary Screen; activity change, % at 57.5 µM; 4.7% of 360,000 active; THP-1 LPS/ATP IL-1B secretion, AlphaLISA, 16 h; active compounds read low; in the data active means activity change below about -50%; inconclusive means mostly about -30% to -49%
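Secreted IL-1B measured by AlphaLISA bead assay after 16 h compound exposure of THP-1 cells; compounds (final up to 57.5 uM) added 1 h before LPS (250 ng/mL) and ATP (1.25 mM) stimulation; lower signal means less secretion.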
Starred values were filed as active, the others as inactive; u = inconclusive; x = no result given; ! = not active in a repeat; [ ] = dose if it differs, or a comment. Shown are actives, neighbours in structure and some others; about 21% of the full set was active somewhere. Unless noted, the call rests on the fitted dose curve; in most records, active means well fitted curve in the direction sought with a large enough effect; inconclusive means small, poorly fitted or top-dose-only effect, or another doubt; inactive means no such curve, though single readings can be large; an effect the other way counts as inactive or inconclusive. On the % scale 0 is the no-effect control and ±100 the full control effect.

SMILES | VP16 counter | RORg inh | DT40 TDP1 no CPT | TDP1 cell CPT | ELG1 repair inh | IL1B secr inh
Cc1ccc([N+](=O)[O-])cc1N(CC(=O)Nc1ccc(S(=O)(=O)Nc2cccc(C(F)(F)F)c2)cc1)S(C)(=O)=O | u | -35% | 18µM* | u | -3% | -84*
O=C(O)C(=O)Nc1cccc(-c2nn[nH]n2)c1 | x | x | -5% | -1% | x | x
CCOC(=O)[C@H](CCc1ccccc1)N[C@@H](C)C(=O)N1[C@H](C(=O)O)C[C@H]2CCCC[C@@H]21 | -4% | 34% | -9% | 4% | x | x
COCC(C)NC(=S)NCCc1ccc(Cl)cc1Cl (stereo not drawn) | 3.5µM* | 1µM* | u | -27% | -4% | -6
O=C(O)c1cocc1C(=O)O | x | x | -22% | -2% | x | -18
COC(=O)c1c(N2C(=O)CC(Sc3ccccc3C(=O)O)C2=O)sc(C)c1C (stereo not drawn) | -4% | u | u | u | -9% | -8
COc1cc(C(=O)OCC(=O)N2CCCC2=O)cc(OC)c1C | x | x | 17% | 2% | 10% | -7
COC(=O)C1=C(C)N(c2ccc(C)c(C)c2)/C(=C/c2cccs2)C1=O | 2% | -8% | 16µM* | 16µM* | -15% | 2
Cn1c(=O)c2c(nc(SCC(=O)O)n2Cc2cccc(C(F)(F)F)c2)n(C)c1=O | x | -19%[0.365 µM] | -23% | -3% | -5% | 13
CCOC(=O)c1cnc2c(C(F)(F)F)cccc2c1Nc1cccc(C(=O)OC)c1 | x | x | 15µM* | u | x | x
Cc1ccccc1NC(=O)Cn1c(=O)n(CCC(=O)N2CCc3ccccc3C2)c(=O)c2ccccc21 | x | x | 15µM* | 16µM* | x | x
OC[C@H]1O[C@@H](c2nc3ccc(-c4nc(-c5cccs5)no4)cc3[nH]2)C[C@@H]1O | x | x | u | u | x | -15
COc1cc(OC)cc(OC2(C)CCN(Cc3ccc(OC(C)C)cc3)C2)c1 (stereo not drawn) | x | x | 23µM* | 26µM* | x | 13
NC(=O)CSc1nc2cc(S(=O)(=O)N3CCOCC3)ccc2o1 | x | x | -3% | -2% | 2% | 18
CCOC(=O)/C=C1\CC(C(=O)OCC)Oc2ccccc21 (stereo not drawn) | -4% | 8% | 3% | 5% | 8% | 55
Cc1ccc(C)c(-c2nn(-c3cc(N4CCN(CCO)CC4)ccc3[N+](=O)[O-])c(=O)c3ccccc23)c1 | u | u | 26µM* | u | -15% | u
COc1ccc(/C=C(\NC(=O)c2ccccc2)C(=O)OC[C@@H]2CCC[N+]3(C)CCCCC23)cc1OC (stereo partly drawn) | -7% | -15% | -2% | 4% | 5% | 4
COc1ccc(CN2CCCC(c3nc(-c4ccncc4)ncc3-c3ccccc3C)C2)c(OC)c1 (stereo not drawn) | x | x | u | 2.6µM* | x | x
O=[N+]([O-])c1ccc(-c2c(-c3ccccc3)ncc3cc(F)ccc23)cc1 | x | x | 18µM* | 15µM* | -19% | 23
COc1cccc2c1C(=O)c1c(O)c3c(c(O)c1C2=O)CC(O)(C(C)=O)CC3OC1CC(O)C(O)C(C)O1 (stereo not drawn) | x | x | 0.82µM* | 1.2µM* | x | -103*
CCOC(=O)c1cnc(NCc2ccc(Cl)cc2)c2ccccc12 | x | x | -24% | u | x | x
Cc1cc(N2CCC(C(=O)Nc3ccc(F)cc3C)CC2)n2nc(C)c(-c3ccc(Cl)cc3)c2n1 | x | x | -14% | u | x | x
Cc1cc(OCc2cc(C(=O)N3CCCCCC3)no2)cc(C)c1Cl | -14% | u | u | 15µM* | u | 0
COCCNc1ncnc2ccc(-c3ccoc3)cc12 | 6% | 3% | u | u | x | x
O=C(Nc1ccccc1Cl)N1CCN(c2ccc3nnc(-c4ccc(F)cc4)n3n2)CC1 | -11% | 38% | 16µM* | 18µM* | 21µM* | -25
SMILES | VP16 counter | RORg inh | DT40 TDP1 no CPT | TDP1 cell CPT | ELG1 repair inh | IL1B secr inh
CC(C)(C)[C@H]1COC(=O)[C@@H](Cc2ccc(F)cc2)C/C=C\C[C@@H](CC(=O)N[C@@H](CO)Cc2ccccc2)C(=O)N1 | x | x | 18µM* | u | u | -25
Cc1ccc(S(=O)(=O)Nc2ccccc2-c2ccccc2)cc1 | -2% | -30% | 2.6µM* | 2.6µM* | u | 31
Cc1ccc(C(C(=O)NCC2CCCO2)N(C(=O)c2snc(C(N)=O)c2N)c2ccccc2)o1 (stereo not drawn) | -11% | -7% | u | -28% | -29% | -5
Cc1nnc(NC(=O)CSc2nccn2Cc2ccccc2)s1 | 1% | -34% | u | -11% | 1% | 0
CCC(C)NC(=O)CNC(=S)N(Cc1ccccc1F)C1CCCCC1 (stereo not drawn) | 0% | u | u | 3% | -18% | -1
COc1ccc(C(=O)NCc2ccc3c(c2)CCN3C(=O)c2ccc(Cl)cc2)c(OC)c1 | x | x | 18µM* | 18µM* | x | x
Cc1cc(C)c(C)c(S(=O)(=O)N2CCC(C(=O)OCC(=O)NC3CCS(=O)(=O)C3)CC2)c1C (stereo not drawn) | x | x | 2% | -4% | 14% | 17
NC(=O)c1ccccc1NC(=O)c1ccc2c(c1)OCO2 | -4% | -33% | u | -11% | u | -10
O=C(Nc1nnc2n1CCS2)c1ccc(Br)o1 | 7.1µM* | 3.5µM* | -1% | -8% | u | 0
Cc1nn(-c2ccccc2)c2c1N(CC(=O)N1CCN(c3ccc(F)cc3)CC1)C(=O)CS2 | x | x | 21µM* | u | x | x
Fc1ccccc1COc1ccccc1/C=N/Nc1nc(N2CCCC2)nc(N2CCCC2)n1 | 13µM* | 6.3µM* | 21µM* | u | u | 4
COc1ccccc1N1CCN(C(=O)C2CCCN(S(=O)(=O)c3ccc(C)cc3)C2)CC1 (stereo not drawn) | x | x | 10µM* | 16µM* | u | -26
Cc1cccc(/C=C\c2ccccc2)n1 | -6% | u | -72% | u | x | x
CCN1C(=O)N2C[C@H]3CON(C)[C@H]3C[C@H]2c2ccccc21 | x | x | -1% | -12% | x | 39
COC(=O)[C@]1(C)N[C@H](CN(C)C(=O)Nc2ccc(Cl)cc2)[C@@H]2C(=O)N(C)C(=O)[C@@H]21 | x | x | -9% | 13% | 12% | 7
c1ccc(CN=C(NCc2ccccc2)NCc2ccccc2)cc1 | x | x | 2.9µM* | 2.3µM* | x | -80*
O=C(O)c1ccc(N/N=C/C(Br)=C/c2ccccc2)cc1 | 10µM* | 8.9µM* | 7.3µM* | 5.8µM* | u | -14
Cc1ccc(C(C)C)c(OCC(=O)Nc2ccc3c(c2)nc(CCN2CCCCC2)n3C)c1 | u | u | u | u | -8% | -80*
